Source: PubChem BioAssay (NCATS)
Results filed as inconclusive are left out. Active and inactive are the calls of the source. Calls follow the shape of the dose curve; as a rule, active = well fitted curve in the direction sought with a large enough effect; inconclusive = small, poorly fitted or top-dose-only effect, or another doubt; inactive = no such curve, though single readings can be large; an effect the other way counts as inactive or inconclusive.

Assays:
[1] = S16 Schwann cell viability assay (CellTiter-Glo assay) (AID 624031);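 also: native untransfected S16 rat Schwann cells; cellular ATP luminescence as a viability measure; nearly all actives have a fitted effect of over 70% in size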
Procedure, shortened: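 Rat S16 Schwann cells without reporter constructs received compound or DMSO for 24 h at 37 °C under 5% CO2. Cellular ATP was then quantified by CellTiter-Glo luminescence, with vehicle wells defined as 0% activity and cell-free wells as reference.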

AA1029 = assay: qHTS profiling for inhibitors of Plasmodium falciparum proliferation (AID 504749); also: nearly all actives have a fitted effect of over 60% in size; conditions: P. falciparum in erythrocytes, SYBR Green DNA, 72 h; series mostly up to 28.7 µM
Procedure, shortened: (§1)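 Three-day growth assay of blood-stage parasites in erythrocytes (0.3% parasitemia, 2.5% hematocrit) at 37 C, 5% CO2, quantified by SYBR Green DNA staining after overnight detergent lysis.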

AS120 = assay: as above; conditions: P. falciparum in erythrocytes, SYBR Green DNA, 72 h; series mostly up to 28.7 µM
Procedure, shortened: as §1

ATS189 = assay: as above; conditions: P. falciparum in erythrocytes, SYBR Green DNA, 72 h; series mostly up to 28.7 µM
Procedure, shortened: as §1

CP201 = assay: as above; conditions: P. falciparum in erythrocytes, SYBR Green DNA, 72 h; series mostly up to 28.7 µM
Procedure, shortened: as §1

CP203 = assay: as above; conditions: P. falciparum in erythrocytes, SYBR Green DNA, 72 h; series mostly up to 28.7 µM
Procedure, shortened: as §1

CP237 = assay: as above; conditions: P. falciparum in erythrocytes, SYBR Green DNA, 72 h; series mostly up to 28.7 µM
Procedure, shortened: as §1

CP252 = assay: as above; conditions: P. falciparum in erythrocytes, SYBR Green DNA, 72 h; series mostly up to 28.7 µM
Procedure, shortened: as §1

CP256 = assay: as above; conditions: P. falciparum in erythrocytes, SYBR Green DNA, 72 h; series mostly up to 28.7 µM
Procedure, shortened: as §1

CP265 = assay: as above; conditions: P. falciparum in erythrocytes, SYBR Green DNA, 72 h; series mostly up to 28.7 µM
Procedure, shortened: as §1

CP266 = assay: as above; conditions: P. falciparum in erythrocytes, SYBR Green DNA, 72 h; series mostly up to 28.7 µM
Procedure, shortened: as §1

CP268 = assay: as above; conditions: P. falciparum in erythrocytes, SYBR Green DNA, 72 h; series mostly up to 28.7 µM
Procedure, shortened: as §1

CP291 = assay: as above; conditions: P. falciparum in erythrocytes, SYBR Green DNA, 72 h; series mostly up to 28.7 µM
Procedure, shortened: as §1

CP297 = assay: as above; conditions: P. falciparum in erythrocytes, SYBR Green DNA, 72 h; series mostly up to 28.7 µM
Procedure, shortened: as §1

CP329 = assay: as above; conditions: P. falciparum in erythrocytes, SYBR Green DNA, 72 h; series mostly up to 28.7 µM
Procedure, shortened: as §1

ECU = assay: as above; conditions: P. falciparum in erythrocytes, SYBR Green DNA, 72 h; series mostly up to 28.7 µM
Procedure, shortened: as §1

PC15 = assay: as above; conditions: P. falciparum in erythrocytes, SYBR Green DNA, 72 h; series mostly up to 28.7 µM
Procedure, shortened: as §1

TAB109 = assay: as above; conditions: P. falciparum in erythrocytes, SYBR Green DNA, 72 h; series mostly up to 28.7 µM
Procedure, shortened: as §1

CP194 = assay: as above; conditions: P. falciparum in erythrocytes, SYBR Green DNA, 72 h; series mostly up to 28.7 µM
Procedure, shortened: as §1

CP215 = assay: as above; conditions: P. falciparum in erythrocytes, SYBR Green DNA, 72 h; series mostly up to 28.7 µM
Procedure, shortened: as §1

Measured: Potency

C[C@]12CCC(=O)C=C1[C@@H]1C[C@H]1[C@H]1[C@@H]3[C@@H]4C[C@H]4[C@@]4(CCC(=O)O4)[C@@]3(C)CC[C@@H]12
not listed: CP194 | CP215
inactive: all other assays above

C[C@]12CC[C@@H]3c4ccc(O)cc4CC[C@H]3[C@@H]1CCC2OC(=O)CCC1CCCC1 (some centres undefined)
not listed: [1] | CP237 | PC15
inactive: all other assays above

CC1=C(C/C=C(\C)CCCC(C)CCCC(C)CCCC(C)C)C(=O)c2ccccc2C1=O (centres undefined)
not listed: AA1029 | AS120 | ATS189 | CP237 | CP265 | CP291 | PC15 | TAB109
inactive: all other assays above

Cc1c(C)c2c(c(C)c1O)CCC(C)(CCCC(C)CCCC(C)CCCC(C)C)O2 (centres undefined)
not listed: CP297
inactive: all other assays above

CC(C)(C)NC[C@H](O)CSc1nc(-c2ccc(C(N)=O)s2)cs1
inactive: all assays above

CC1CN(c2c(F)c(N)c3c(=O)c(C(=O)O)cn(C4CC4)c3c2F)CC(C)N1 (centres undefined)
inactive: all assays above

CC1=C(c2ccc(NN=C(C#N)C#N)cc2)NNC(=O)C1
inactive: all assays above

COC(=O)C1C2CC3c4[nH]c5cc(OC)ccc5c4CCN3CC2CC(OC)C1OC (centres undefined)
not listed: [1]
inactive: all other assays above

O=C(O)C[CH2][Ge](=[O])[O][Ge](=[O])[CH2]CC(=O)O
inactive: all assays above

CCCSS/C(CCO)=C(/C)N(C=O)Cc1cnc(C)nc1N
not listed: [1]
inactive: all other assays above
